From PubChem
Sampled rows, rich in hits. Any-hit rate of the full collection: about 1.2%.
RXFP1 agonist – agonists of human relaxin receptor RXFP1. Q9HBX9. HEK293T-RXFP1 cAMP TR-FRET, 30 min; response scale: percent of porcine relaxin response, buffer zero. Potency, µM (highest dose often 57.5 µM), for inactives: top-dose activation, usual class: activators. actives 0.3% (n = 370,000). AID 2676; active = well fitted activation curve with a large enough effect; inconclusive = small, poorly fitted or top-dose-only effect; also: potency is read from the fitted curve at half-maximal effect; % is scaled to controls: 0 for no effect and ±100 for the full control effect; nearly all actives have a fitted effect of over 60% in size
Target sequence (Q9HBX9 whole entry, looked up): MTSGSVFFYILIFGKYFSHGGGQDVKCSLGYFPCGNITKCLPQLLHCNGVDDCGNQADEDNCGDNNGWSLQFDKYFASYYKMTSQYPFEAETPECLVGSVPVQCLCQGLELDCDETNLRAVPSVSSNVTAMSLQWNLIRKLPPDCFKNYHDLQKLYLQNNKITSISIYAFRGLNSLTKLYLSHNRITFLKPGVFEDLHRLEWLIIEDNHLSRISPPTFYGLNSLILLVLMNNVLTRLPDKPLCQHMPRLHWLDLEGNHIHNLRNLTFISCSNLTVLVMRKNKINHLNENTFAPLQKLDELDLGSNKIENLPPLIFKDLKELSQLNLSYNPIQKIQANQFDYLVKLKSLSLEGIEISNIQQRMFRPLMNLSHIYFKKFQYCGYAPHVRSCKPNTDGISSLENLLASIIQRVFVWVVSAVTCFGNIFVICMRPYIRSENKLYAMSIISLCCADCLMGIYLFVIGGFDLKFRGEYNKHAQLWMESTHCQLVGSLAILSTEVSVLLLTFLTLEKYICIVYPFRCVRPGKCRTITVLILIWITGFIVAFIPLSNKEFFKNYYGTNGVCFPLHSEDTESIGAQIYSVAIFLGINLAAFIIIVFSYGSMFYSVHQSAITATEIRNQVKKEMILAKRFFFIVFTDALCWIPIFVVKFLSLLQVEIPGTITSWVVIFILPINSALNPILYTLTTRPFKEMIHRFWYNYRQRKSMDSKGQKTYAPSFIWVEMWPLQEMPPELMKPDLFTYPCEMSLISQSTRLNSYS
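cAMP rise read by TR-FRET after 30 min, 37C compound exposure (up to 58 uM) in RXFP1-transfected HEK293 cells with Ro 20174 present. EC50 from Hill-equation fits, with 29 nM porcine relaxin as 100% and buffer as basal.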
pAkt inh – Akt phosphorylation inhibition | activity change, % for hits at 50 µM | actives 0.32% (n = 360,000) | Neuro2A IGF-stimulated pAkt S473 HTRF, 20 min; hits give low values; in the data active = activity change below about -80%; inconclusive = mostly about -51% to -80%; also: % is scaled to controls: 0 for no effect and ±100 for the full control effect
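Single-point screen (50 µM final compound) in Neuro2A cells stimulated 20 min with 6 nM IGF at 37 deg C. After lysis, Ser473-phosphorylated Akt read by HTRF (ex 330 nm, em 615/665 nm) as the 665/615 ratio.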
RXFP1 antagonist – blocks the human relaxin receptor RXFP1. activity change, negative = inhibition, % at 57.5 µM. HEK293-RXFP1, relaxin-stimulated cAMP HTRF, 30 min; hits give low values. actives 0.59% (n = 350,000). Q9HBX9;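 active = activity change of -60% or lower, but not beyond a set lower limit; inconclusive = change between -60% and -40%, or beyond the set limit; inactive = change above -40%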; also: % is scaled to controls: 0 for no effect and ±100 for the full control effect
gsp antagonist – gsp mutant antagonism | AID 624288 | Potency, µM (doses to about 76.9 µM), without a hit: top-dose activity change, negative = inhibition, most hits filed as inhibitors | gsp-mutant cells, cAMP HTRF, 30 min | actives 0.4% (n = 340,000); calls by dose curve; cell line not stated here;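 also: intracellular cAMP measured with PDE inhibitor Ro 20-1724 present during compound exposure; potency is read from the fitted curve at half-maximal effect; % is scaled to controls: 0 for no effect and ±100 for the full control effect; nearly all actives have a fitted effect of over 65% in size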
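HTRF cAMP measurement after 30 min RT detection following 30 min, 37C compound treatment alongside […] (added as 300 uM solution) in G418-selected cells seeded at 2000/well and grown 16–24 h.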
gsp ag – gsp mutant agonism; AID 624287; actives 0.13% (n = 340,000); gsp mutant cells, cAMP HTRF, 30 min; Potency, µM (top dose mostly 76.9 µM), for inactives: at the top dose activation (cAMP increase), usual class: activators; active = well fitted activation curve with a large enough effect; inconclusive = small, poorly fitted or top-dose-only effect, or another doubt; inactive = no such curve, though single readings can be large or run the other way; cell line not stated here;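 also: phosphodiesterase inhibitor Ro 20-1724 added with compounds to block cAMP breakdown; potency is read from the fitted curve at half-maximal effect; nearly all actives have a fitted effect of over 60% in size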
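Cells stably selected in G418 were plated at 2000/well, grown 16-24 hr, then given compounds in DMSO with the PDE inhibitor […] (300 uM solution added) for 30 min at 37C; cAMP was read by HTRF.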
* = called active by the depositor; ! = not active in a repeat; [ ] = remark or other dose.

How did O=c1[nH]nc(Sc2ncnc3sccc23)n1CCc1ccccc1 do in these assays?
RXFP1 agonist: 4%; pAkt inh: -99%*; RXFP1 antagonist: -16; gsp antagonist: 3%; gsp ag: inconclusive

How did Cn1cccc1-c1cc(C(=O)N/N=C/c2ccccc2Cl)[nH]n1 do in these assays?
RXFP1 agonist: 1%; pAkt inh: inactive; RXFP1 antagonist: -23; gsp antagonist: -26%; gsp ag: -6%

How did Cc1ccc(NC(=O)C2CCN(S(=O)(=O)c3c(C)noc3/C=C/N(C)C)CC2)cc1 do in these assays?
RXFP1 agonist: -2%; pAkt inh: inactive; RXFP1 antagonist: -112*; gsp antagonist: -13%; gsp ag: inconclusive

How did COc1cccc(-n2ccnc2SCC(=O)Nc2cccc3ccccc23)c1 do in these assays?
RXFP1 agonist: -1%; RXFP1 antagonist: 16

What do the screens show for `O=C1Cc2ccccc2N1c1ccccc1`?
RXFP1 agonist: 0%; pAkt inh: inactive; RXFP1 antagonist: -2; gsp antagonist: -13%; gsp ag: -31%

What do the screens show for `O=C(Cc1ccccc1)Nc1cccc(N2C(=O)C=CC2=O)c1`?
RXFP1 agonist: 3%; pAkt inh: inactive; RXFP1 antagonist: -119*; gsp antagonist: 9%; gsp ag: 17%

What do the screens show for `Cc1ccc(C)c(/C=C/C(=O)c2ccccc(=O)c2O)c1`?
RXFP1 agonist: -1%; pAkt inh: inactive; RXFP1 antagonist: inconclusive; gsp antagonist: -21%; gsp ag: -11%

What do the screens show for `O=C(c1ccccc1)c1ccc2nc(-c3ccco3)c(-c3ccco3)nc2c1`?
RXFP1 agonist: 3%; pAkt inh: inactive; RXFP1 antagonist: -90*; gsp antagonist: -12%; gsp ag: -16%[15.4 µM]

What do the screens show for `CCn1c(SCC(=O)NCCOC)nc2sc3c(c2c1=O)CCCC3`?
RXFP1 agonist: 5%; pAkt inh: -80%*; RXFP1 antagonist: -13; gsp antagonist: -4%; gsp ag: -20%

How did CCC(Sc1nc2cc3c(cc2c(=O)n1CCCCCC(=O)NCc1ccc2c(c1)OCO2)OCO3)C(=O)NCCCOC (stereo unspecified) do in these assays?
RXFP1 agonist: 0%; RXFP1 antagonist: -113*

What do the screens show for `Cc1cc(OC(C)C(=O)N(Cc2cccs2)C2CCS(=O)(=O)C2)ccc1Cl` (stereo unspecified)?
RXFP1 agonist: 3%; pAkt inh: inactive; RXFP1 antagonist: -4; gsp antagonist: -13%; gsp ag: -78%

How did O=C(O)c1cccc(-n2cccc2/C=N/O)c1 do in these assays?
RXFP1 agonist: -1%; pAkt inh: -109%*; RXFP1 antagonist: -10; gsp antagonist: 7%; gsp ag: 19%

What do the screens show for `COc1cccc(CN2CC(C(=O)N(C)Cc3ccc(C)cc3)CCC2=O)c1` (stereo unspecified)?
RXFP1 agonist: -2%; pAkt inh: inactive; RXFP1 antagonist: 10; gsp antagonist: 0%; gsp ag: 20%

Results for CCCCC(=O)Nc1c(C(=O)N2CCN(c3ccccc3)CC2)oc2ccccc12 ?
RXFP1 agonist: 12%; RXFP1 antagonist: inconclusive

What do the screens show for `Cc1ccc(NC(=O)Cn2c(=O)n(CCCCC(=O)NCCc3ccc(Cl)cc3)c(=O)c3ccccc32)cc1`?
RXFP1 agonist: 6%

Results for COc1cc(CC(=O)OCC(=O)Nc2cc([N+](=O)[O-])ccc2Cl)cc(OC)c1OC ?
RXFP1 agonist: 4%; pAkt inh: inactive; RXFP1 antagonist: -2; gsp antagonist: -15%; gsp ag: -17%

How did CC(=O)Nc1ccc(N/C=C/C(=O)c2ccco2)cc1 do in these assays?
RXFP1 agonist: 0%; pAkt inh: inactive; RXFP1 antagonist: -1; gsp antagonist: 0%; gsp ag: -2%

Results for O=C1NN=C(c2ccc(Br)cc2)CC1c1ccc(Cl)cc1 (stereo unspecified) ?
RXFP1 agonist: 2%; pAkt inh: inactive; RXFP1 antagonist: -61*; gsp antagonist: -3%; gsp ag: -20%

How did COc1ccc(OC)c(C2C(C(=O)c3cc4ccccc4o3)=C(O)C(=O)N2c2cc(C)on2)c1 (stereo unspecified) do in these assays?
RXFP1 agonist: inconclusive; pAkt inh: inactive; gsp antagonist: -8%; gsp ag: 14µM*

Results for CC(=O)c1ccc2c(c1)N(C)c1ccccc1S2 ?
RXFP1 agonist: 0%; pAkt inh: inactive; RXFP1 antagonist: -5; gsp antagonist: 5%; gsp ag: 25%

What do the screens show for `COc1ccccc1-c1noc(CSc2nnc(Cc3ccccc3)n2-c2ccc(C)c(C)c2)n1`?
RXFP1 agonist: 1%; RXFP1 antagonist: -65*

What do the screens show for `O=c1oc2c3c4c(cc2c(C(F)(F)F)c1CCN1CCOCC1)CCCN4CCC3`?
RXFP1 agonist: 2%; pAkt inh: -109%*; RXFP1 antagonist: 9; gsp antagonist: 4%; gsp ag: 24%

How did CSCSC1=C(C#N)C(c2ccccc2Cl)C(C(C)=O)=C(C)N1 (stereo unspecified) do in these assays?
RXFP1 agonist: 1%; pAkt inh: -106%*; RXFP1 antagonist: 18; gsp antagonist: -4%; gsp ag: 0%

How did C/C(CC(=O)Nc1ccc2c(c1)OCCO2)=N\NC(=O)COc1ccc(C)cc1 do in these assays?
RXFP1 agonist: 1%; pAkt inh: inactive; RXFP1 antagonist: -77*; gsp antagonist: 0%; gsp ag: inconclusive

How did CCOC(=O)C(=CNc1cc(C)ccc1[N+](=O)[O-])C(=O)OCC do in these assays?
RXFP1 agonist: 0%; pAkt inh: inactive; RXFP1 antagonist: -7; gsp antagonist: inconclusive; gsp ag: -12%

How did Cc1ccccc1C(=O)Nc1nnc(S(=O)(=O)N(C)Cc2ccco2)s1 do in these assays?
RXFP1 agonist: 5%; pAkt inh: inactive; RXFP1 antagonist: -3; gsp antagonist: -16%; gsp ag: inconclusive

Results for Cc1ccc(/C=C/c2onc(C)c2S(=O)(=O)N2CCC(C(=O)N3CC(C)Oc4ccccc43)CC2)cc1 (stereo unspecified) ?
RXFP1 agonist: 3%; RXFP1 antagonist: 5

What do the screens show for `CCC1(C)Cc2c(sc3nc(SC)[nH]c(=S)c23)CO1` (stereo unspecified)?
RXFP1 agonist: 25µM*; pAkt inh: inactive; RXFP1 antagonist: 8; gsp antagonist: -6%; gsp ag: inconclusive

How did O=C(CN1CCCCC1)Nc1ccccc1 do in these assays?
RXFP1 agonist: 3%; pAkt inh: inactive; RXFP1 antagonist: -10; gsp antagonist: 15%; gsp ag: -14%

What do the screens show for `CCC(=O)Nc1cc(SCCO)cc([N+](=O)[O-])c1`?
RXFP1 agonist: 1%; pAkt inh: -88%*; RXFP1 antagonist: -8; gsp antagonist: -1%; gsp ag: 2%

What do the screens show for `Cc1ccc(C(=O)NNc2cc(N3CCCC3)nc(N3CCCC3)n2)cc1`?
RXFP1 agonist: 0%; pAkt inh: inactive; RXFP1 antagonist: -62*; gsp antagonist: 3%; gsp ag: 7%

What do the screens show for `CC(=O)C[C@H]1[C@H](O[C@H]2[C@H](OC(C)C(=O)N[C@@H](C)C(=O)N[C@H](CCC(=O)N[C@@H](CCCCN)C(=O)N[C@H](C)C(=O)O)C(N)=O)[C@@H](NC(=O)O)C(O)O[C@@H]2CO)O[C@H](CO)[C@@H](O)[C@@H]1O` (stereo partly specified)?
RXFP1 antagonist: 19

Results for O=C(CN1CCN(c2cccc(C(F)(F)F)c2)CC1)Nc1cccc(C(F)(F)F)c1 ?
RXFP1 agonist: 0%; pAkt inh: inactive; RXFP1 antagonist: -7; gsp antagonist: -1%; gsp ag: -2%
